# Results: PubChem BioAssay (NCATS)
# Results filed as inconclusive are left out. Values without a mark were called inactive. Calls come from the whole dose curve; as a rule, active = well fitted cell-killing curve with a large enough effect; inconclusive = small, poorly fitted or top-dose-only effect, or effect the other way; inactive = flat fitted curve, though single readings scatter.
# Tested on: Es-2
# Assay: Primary qHTS to identify gynecologic anti-cancer compounds using libraries of approved drugs and bioactive compounds (AID 1345084); note: nearly all actives have a fitted effect of over 55% in size
# Details: Gynecologic cancer cell panel viability, ATPlite luminescence, 48 h; series mostly up to 57.5 µM; activity change, negative = cytotoxicity: at the top concentration
# Outline: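 ATP-based viability (ATPlite), 1,000 cells/well, 16 h pre-incubation, 48 h compound at 37 C, 5% CO2, 15 min RT before read.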
# % is set by controls: 0 for no effect and ±100 for the full control effect.
row,Structure (SMILES),"activity change, negative = cytotoxicity"
1,NCC(=O)O,12.1% [at 25.3 µM]
2,Cc1c(N)cccc1C(F)(F)F,14.3%
3,O=C(O)CCC(=O)OC[C@@H](NC(=O)C(Cl)Cl)[C@H](O)c1ccc([N+](=O)[O-])cc1,-1.51%
4,O=C(COCCOCCOCC(=O)Nc1c(I)cc(I)c(C(=O)O)c1I)Nc1c(I)cc(I)c(C(=O)O)c1I,3.56%
5,CC(=O)[C@@]1(O)CC[C@H]2[C@@H]3C[C@H](C)C4=CC(=O)CC[C@]4(C)[C@H]3CC[C@@]21C,1.38%
6,CCN(CC)CC(=O)OCC(=O)[C@@]1(O)CC[C@H]2[C@@H]3CCC4=CC(=O)CC[C@]4(C)[C@H]3[C@@H](O)C[C@@]21C,17.6%
7,C[C@@]12CCC[C@H]1[C@@H]1CC[C@H]3C[C@@H](O)CC[C@]3(C)[C@H]1CC2,-0.0478%
8,CCCCC(CC)COC(=O)c1ccccc1C(=O)O (configuration not stated),-0.881% [at 116 µM]
9,N=C(N)c1ccc(OCCCOc2ccc(C(=N)N)cc2)cc1,0.198%
10,CC(C)(C)CC(=O)OCC(=O)[C@@]1(O)CC[C@H]2[C@@H]3CCC4=CC(=O)C=C[C@]4(C)[C@H]3[C@@H](O)C[C@@]21C,4.3%
11,CN=C(N)NC(=O)Nc1c(C)cccc1C,2.41%
12,CO[C@@H]1[C@@H](O[C@@H]2O[C@H](C)[C@@H](O[C@H]3C[C@@](C)(O)[C@@H](O)[C@H](C)O3)[C@H](N(C)C)[C@H]2O)[C@@H](CC=O)C[C@@H](C)[C@@H](O[C@@H]2CC[C@H](N(C)C)[C@@H](C)O2)/C=C/C=C/C[C@@H](C)OC(=O)C[C@H]1OC(C)=O,-21.7%
13,CN(C)CCOC(c1ccccc1)c1ccc(Br)cc1 (configuration not stated),-17.2%
14,O=C(CCCCC(=O)Nc1c(I)cc(I)c(C(=O)O)c1I)Nc1c(I)cc(I)c(C(=O)O)c1I,24.5%
15,OC[C@]1(O)OC[C@@H](O)[C@H](O)[C@@H]1O,-8.35%
16,CN1CCC(=C2c3ccccc3CCc3cccnc32)CC1,-20.4%
17,CN1Cc2cc(C(=O)N3CCC(C4CCNCC4)CC3)ccc2NC(CC(=O)O)C1=O (configuration not stated),0.411%
18,Nc1c(I)cc(I)c(C(=O)N(CCC(=O)O)c2ccccc2)c1I,5.97%
19,Cc1ccccc1N1CCN(CCc2nnc3n2CCCC3)CC1,16.8%

row,Structure (SMILES),"activity change, negative = cytotoxicity"
1,O=C(NO)c1ccccc1,-1.12% [at 116 µM]
2,Cc1ccc2ccc(Cl)cc2n1,-2.29%
3,Cc1ncc(CO)c(CO)c1O,3.42%
4,O=C1CC2(CCCC2)CC(=O)N1CCNCC1COc2ccccc2O1 (configuration not stated),2.52%
5,CC(=O)OCC[N+](C)(C)C,3.64%
6,Oc1ccccc1,-2.62%
7,c1ccc(C(O[C@H]2CCCN(CCc3ccc4c(c3)OCO4)C2)c2ccccc2)cc1,-0.914%
8,CCCCC(=O)OCC(=O)[C@H]1[C@H](C)C[C@H]2[C@@H]3C[C@H](F)C4=CC(=O)C=C[C@]4(C)[C@@]3(F)[C@@H](O)C[C@@]21C,4.81%
9,O=C(OCC(O)CO)c1ccccc1Nc1ccnc2c(C(F)(F)F)cccc12 (configuration not stated),-13.7%
10,CN1C(CSCC(F)(F)F)Nc2cc(Cl)c(S(N)(=O)=O)cc2S1(=O)=O (configuration not stated),-0.204%
11,COc1cc(C=O)ccc1O,-3.29%
12,O=C(O)/C=C(\CC(=O)O)C(=O)O,3.47%
13,O=C(CCCCCCCCC#CI)Oc1ccccc1,12.4%
14,NC(=O)COCCN1CCN(C(c2ccccc2)c2ccc(Cl)cc2)CC1 (configuration not stated),10.7%
15,COC(=O)C1=C(C)NC(COC(N)=O)=C(C(=O)OC(C)C)C1c1cccc(Cl)c1Cl (configuration not stated),-3.34%
16,CC(=O)OCC(=O)[C@@]1(O)[C@H](OC(C)=O)C[C@H]2[C@@H]3CCC4=CC(=O)C=C[C@]4(C)[C@@]3(F)[C@@H](O)C[C@@]21C,3.56%
17,O=C(c1ccccc1)c1ccccc1,8.79%
18,C[C@H]1C[C@@H]2[C@H]([C@@H](O)C[C@@]3(C)[C@H]2CC[C@]3(O)C(=O)CO)[C@@]2(C)C=CC(=O)C=C12,0.329%
